Results as given in PubChem BioAssay (Tox21).
Results filed as inconclusive are left out. The source made the active and inactive calls. Unless noted, the call rests on the fitted dose curve; in most records, active means well fitted curve in the direction sought with a large enough effect in the repeat runs; inconclusive means weak or mixed curves; inactive means no such curve, though single readings can be large; an effect the other way counts as inactive or inconclusive. Non-standard residues stand in square brackets, D forms with d. Residues, ends and D or L forms follow the SMILES beside them. *: point of attachment. Sta = CC(C)C[C@H](N)[C@@H](O)CC(=O)O; Isovaleryl = CC(C)CC(=O)*

Tests used:
[1] = qHTS assay for small molecule agonists of the p53 signaling pathway (AID 651631; calls by dose curve; further: nearly all actives have a fitted effect of over 15% in size)
Summary of the method: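 p53RE-bla HCT-116 cells; compounds 16 h, 37 °C; LiveBLAzer B/G FRET substrate 2 h RT; fluorescence intensity read-out, qHTS format.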

[2] = qHTS assay for small molecules that induce genotoxicity in human embryonic kidney cells expressing luciferase-tagged ATAD5 (AID 651632); further: nearly all actives have a fitted effect of over 15% in size
Summary of the method: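 A rise in luciferase signal from ATAD5-tagged HEK293T cells marks genetic stress. Cells were exposed to compounds for 16 hr at 37C, 5% CO2, then luciferase was quantified after a 30 min room-temperature incubation with Amplite.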

[3] = qHTS assay for small molecule agonists of the p53 signaling pathway - cell viability (AID 651633; calls by dose curve;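 further: p53RE-bla HCT reporter cells with a stable beta-lactamase p53 reporter; series mostly up to about 83 µM; nearly all actives have a fitted effect of over 30% in size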)
Summary of the method: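 p53RE-bla cells, seeded at 4,000 per well and rested 5 h at 37 C/5% CO2, received compounds in DMSO for 16 h at 37 C. CellTiter-Glo was then added, and luminescence was read after 30 min at room temperature to gauge cytotoxicity.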

[4] = qHTS assay for small molecules that induce genotoxicity in human embryonic kidney cells expressing luciferase-tagged ATAD5 - cell viability (AID 651634; calls by dose curve; further: nearly all actives have a fitted effect of over 25% in size)
Summary of the method: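 Cytotoxicity counter-readout: after 15.5 hr compound treatment at 37C, live-cell protease activity in ATAD5-luciferase HEK293T cells measured by CellTiter-Fluor fluorescence, 30 min development at 37C.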

[5] = qHTS assay for small molecule disruptors of the mitochondrial membrane potential - cell viability (AID 720634; calls by dose curve;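 further: human HepG2 liver cancer cells; series mostly up to about 83 µM; nearly all actives have a fitted effect of over 20% in size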)
Summary of the method: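 Cytotoxicity was quantified from ATP content by CellTiter-Glo luminescence in the same wells as the MMP dye read-out. HepG2 (2,000 cells/well) were plated overnight and exposed to compounds for 1 hr at 37 C.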

[6] = qHTS assay for small molecule disruptors of the mitochondrial membrane potential (AID 720635)
Summary of the method: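 HepG2 cells (2,000/well) attached overnight at 37C, then took compound for 1 hr at 37C, 5% CO2. Mito-MPS dye was added for 30 min; fluorescence was read at 490/535 nm (monomers) and 540/590 nm (aggregates).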

[7] = qHTS assay to test for compound auto fluorescence at 590 nm (red) in HepG2 cells (AID 720674)
Summary of the method: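 Compound auto-fluorescence is scored relative to Rose Bengal sodium, measured at 540/590 nm in live HepG2 cultures after 1 hr compound contact (37 C, 5% CO2).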

[8] = qHTS assay to test for compound auto fluorescence at 535 nm (green) in HepG2 cells (AID 720675)
[9] = qHTS assay to test for compound auto fluorescence at 460 nm (blue) in HEK293 cells (AID 720678)
Summary of the method: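 Intrinsic compound fluorescence is recorded in live HEK293 cultures after overnight incubation at 37C, 5% CO2, using excitation 405 nm and emission 460 nm. Values are referenced to triamterene.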

[10] = qHTS assay to test for compound auto fluorescence at 535 nm (green) in HEK293 cells (AID 720680)
[11] = qHTS assay to test for compound auto fluorescence at 535 nm (green) in HEK293 cell free culture (AID 720682)
Summary of the method: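 Cell-free medium (DMEM, 10% FBS) receives compound or DMSO by pintool. Plate read directly at Ex 485/Em 535 nm. Signal converted to fluorescein equivalency.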

[12] = qHTS assay to test for compound auto fluorescence at 590 nm (red) in HEK293 cell free culture (AID 720683)
Summary of the method: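 Tox21 10K library compounds were pinned into cell-free DMEM with 10% FBS and fluorescence was read at excitation 540 nm. Activity is expressed as Rose Bengal sodium equivalency.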

[13] = qHTS assay to test for compound auto fluorescence at 590 nm (red) in HepG2 cell free culture (AID 720684)
Summary of the method: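 Ex 540 / Em 590 nm read of compound in cell-free MEM (10% FBS). Rose Bengal sodium reference.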

[14] = qHTS assay to test for compound auto fluorescence at 460 nm (blue) in HepG2 cell free culture (AID 720685)
Summary of the method: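 Cell-free plates of MEM plus 10% FBS received 23 nL compound or DMSO vehicle; blue-channel (405/460 nm) intensity scored against triamterene as reference fluorophore.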

[15] = qHTS assay to test for compound auto fluorescence at 535 nm (green) in HepG2 cell free culture (AID 720686)
[16] = qHTS assay to test for compound auto fluorescence at 460 nm (blue) in HepG2 cells (AID 720687)
Summary of the method: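 Cells (2,000/well in MEM with 10% FBS) attached overnight at 37 C, then were exposed to compound or DMSO for 1 hr at 37 C, 5% CO2. Fluorescence read at Ex/Em 405/460 nm, expressed as triamterene-equivalent signal.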

[17] = qHTS assay to test for compound auto fluorescence at 460 nm (blue) in HEK293 cell free culture (AID 720681)
Summary of the method: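 Test compounds were pinned into cell-free culture medium (DMEM with 10% FBS) and fluorescence was read directly at Ex/Em 405/460 nm. Signals were expressed as fluorescence equivalents of triamterene, with DMSO vehicle as control.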

[18] = target: Glucocorticoid receptor (Homo sapiens) (UniProt P04150); experiment: qHTS assay to identify small molecule agonists of the glucocorticoid receptor (GR) signaling pathway (AID 720691; active means well fitted activation curve with a large enough effect in the signal ratio in the repeat runs, not every such curve was filed as active; the % refers to the signal ratio)
Summary of the method: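 Agonist-mode qHTS in HeLa cells stably expressing a glucocorticoid-response-element beta-lactamase reporter. Fluorescence intensity read with FRET substrate (2 h, room temperature) after 18 h compound treatment at 37 C.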

[19] = qHTS assay to test for compound auto fluorescence at 590 nm (red) in HEK293 cells (AID 720679)
Summary of the method: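 Red autofluorescence, HEK293 cells: 2,000 cells/well; attach 4-5 hr 37C; add 23 nL cpd or DMSO; incubate o/n 37C 5% CO2; read Ex540/Em590; Rose Bengal sodium reference.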

[20] = target: Glucocorticoid receptor (Homo sapiens) (UniProt P04150); experiment: qHTS assay to identify small molecule antagonists of the glucocorticoid receptor (GR) signaling pathway (AID 720692; active means well fitted inhibition curve with a large enough effect in the signal ratio in the repeat runs, not every such curve was filed as active; the % refers to the signal ratio)
Summary of the method: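 Inhibition of dexamethasone-driven (5 nM final) beta-lactamase expression was measured in GRE-reporter HeLa cells over 18 h at 37C. Fluorescence was read after 2 h with the B/G FRET substrate at room temperature.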

Measured: Potency

Chain of Glucocorticoid receptor (Homo sapiens) (P04150 whole entry, looked up): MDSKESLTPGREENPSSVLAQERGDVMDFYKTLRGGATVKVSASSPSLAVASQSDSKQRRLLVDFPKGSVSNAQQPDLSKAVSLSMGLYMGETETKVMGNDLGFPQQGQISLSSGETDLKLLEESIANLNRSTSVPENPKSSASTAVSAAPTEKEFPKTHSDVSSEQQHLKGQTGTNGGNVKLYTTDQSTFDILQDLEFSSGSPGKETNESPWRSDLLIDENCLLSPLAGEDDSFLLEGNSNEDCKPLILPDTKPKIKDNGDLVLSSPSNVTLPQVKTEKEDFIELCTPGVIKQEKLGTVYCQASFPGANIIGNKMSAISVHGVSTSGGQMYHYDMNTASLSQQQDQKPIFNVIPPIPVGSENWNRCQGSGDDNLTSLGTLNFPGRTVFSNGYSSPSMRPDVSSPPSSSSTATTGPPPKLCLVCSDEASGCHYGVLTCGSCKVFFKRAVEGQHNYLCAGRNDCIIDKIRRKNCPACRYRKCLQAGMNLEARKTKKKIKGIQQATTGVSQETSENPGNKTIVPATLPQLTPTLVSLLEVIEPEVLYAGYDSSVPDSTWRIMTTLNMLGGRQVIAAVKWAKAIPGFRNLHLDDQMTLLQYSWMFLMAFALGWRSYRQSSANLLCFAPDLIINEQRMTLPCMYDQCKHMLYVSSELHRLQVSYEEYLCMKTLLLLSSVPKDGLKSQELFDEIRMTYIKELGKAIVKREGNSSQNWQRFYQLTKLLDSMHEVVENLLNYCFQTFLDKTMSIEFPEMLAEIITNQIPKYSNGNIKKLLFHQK

CC(=O)c1c(C)cc(C(C)(C)C)cc1C
not listed: [17] | [18] | [19] | [20]
inactive: all other assays above

CC(C)CC(O)Cc1ccccc1 (stereo not given)
not listed: [19] | [20]
inactive: all other assays above

CC(O)CCCCn1c(=O)c2c(ncn2C)n(C)c1=O (stereo not given)
not listed: [13] | [18] | [19] | [20]
inactive: all other assays above

Cc1ccc(O)c([N+](=O)[O-])c1
not listed: [7] | [18] | [19] | [20]
inactive: all other assays above

NC[C@H]1O[C@H](O[C@H]2[C@H](O)[C@@H](O[C@H]3O[C@H](CO)[C@@H](O)[C@H](N)[C@H]3O)[C@H](N)C[C@@H]2N)[C@H](N)[C@@H](O)[C@@H]1O
not listed: [13]
inactive: all other assays above

CC(=O)Nc1ccc(S(=O)(=O)Nc2cc(C)on2)cc1
not listed: [13]
inactive: all other assays above

CC(C)CC(=O)N[C@H](C(=O)N[C@H](C(=O)N[C@@H](CC(C)C)[C@@H](O)CC(=O)N[C@@H](C)C(=O)N[C@@H](CC(C)C)[C@@H](O)CC(=O)O)C(C)C)C(C)C (Isovaleryl-VV[Sta]A[Sta]-OH)
not listed: [13] | [18] | [20]
inactive: all other assays above

O=CN1CCCCC1
not listed: [7] | [13] | [18] | [20]
inactive: all other assays above

CCCOc1ccc(C(=O)OCCN(CC)CC)cc1N
not listed: [13]
inactive: all other assays above

CCO/C=C1\N=C(c2ccccc2)OC1=O
not listed: [7] | [20]
inactive: all other assays above

COCCCOc1cc(C[C@@H](C[C@H](N)[C@@H](O)C[C@H](C(=O)NCC(C)(C)C(N)=O)C(C)C)C(C)C)ccc1OC
not listed: [9]
inactive: all other assays above

CCCCCCCCCCCCCC(=O)OCC
not listed: [7] | [13] | [20]
inactive: all other assays above

c1coc(Cn2cccc2)c1
inactive: all assays above
